This is a sample that favours compounds with a hit; in the whole collection about 21% have one here.
Pf growth 48h = inhibits P. falciparum growth in the first generation, 48 h; P. falciparum luciferase growth in erythrocytes, 48 h; Potency, µM (top dose mostly 28.7 µM), hits mostly inhibitors; actives 5.9% (n = 310,000); AID 504832
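Luciferase-expressing parasites in RBCs, 2% Hct / 0.1% parasitemia final; RPMI 1640 + 0.5% Albumax; 37 C, 5% CO2, one generation; luminescence read-out, lower signal = inhibition.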
Cycloheximide cs = counter-screen for Shiga toxin inhibitors: cycloheximide protein synthesis inhibition; max response, %; actives 12% (n = 300,000); cell reporter, cycloheximide protein synthesis inhibition counterscreen; in the data active = max response mostly above about 13%, no sharp cut-off; inactive = mostly below about 14%; also: read at 38.3 µM for the half of the compounds with a filed dose
Pf growth 96h = P. falciparum growth inhibition at 96 hour, primary screen for plastid delayed-death inhibitors; actives 6.9% (n = 320,000); P. falciparum luciferase reporter growth, 96 h; Potency, µM (titrated, usually from 28.7 µM), hits mostly inhibitors
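Cell-based qHTS: luciferase-tagged P. falciparum in erythrocytes (2% hematocrit, 0.05% parasitemia final) incubated with compounds for 96 hours, 37 C, 5% CO2; luciferase detection reagent then added and luminescence measured.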
NS1 inh = blocks influenza NS1 protein function | actives 0.4% (n = 270,000) | Potency, µM (series often up to 46.1 µM); calls by dose curve; also: actives are rising curves; nearly all actives have a fitted effect of over 50% in size
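Recovery from NS1-induced slow growth read by OD600 in budding yeast switched to galactose assay medium (pH 6.0, -URA) at 1:100 dilution. Compound 23 nl per well; the matching strain lacking NS1 serves as control.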
Sm TGR block = S. mansoni TGR enzyme inhibition; Q962Y6; purified TGR, DTNB reduction, TNB absorbance 405 nm; Potency, µM (doses to about 114 µM), usual class: inhibitors; actives 3% (n = 360,000); also: nearly all actives have a fitted effect of over 60% in size
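First, TGR (20 nM dispensed) and NADPH were mixed with compound. Second, a 15 min room-temperature incubation followed. Third, further NADPH and then DTNB were added to start the reaction. Finally, TNB absorbance was monitored kinetically.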
Shiga inhibitor = blocks Shiga toxin action in Vero cells | Vero cells, Shiga toxin protein synthesis inhibition reporter | inhibition, % at 38.7 µM | actives 9.2% (n = 290,000); in the data active = inhibition mostly above about 28%, no sharp cut-off; inactive = mostly below about 43%
A number is an active result; [ ] = remark or other dose. Unless noted, calls follow the shape of the dose curve; as a rule, active = well fitted curve in the direction sought with a large enough effect; inconclusive = small, poorly fitted or top-dose-only effect, or another doubt; inactive = no such curve, though single readings can be large; an effect the other way counts as inactive or inconclusive.

What do the screens show for `CCOC(=O)/C(=N\Nc1ccccc1Cl)N1CCN(C)CC1`?
Pf growth 48h: inactive; Cycloheximide cs: inactive; Pf growth 96h: inactive; NS1 inh: inactive; Sm TGR block: inactive; Shiga inhibitor: inactive

What do the screens show for `O=C(c1cc(-c2ccco2)nc2ccccc12)N1CCN(Cc2ccccc2)CC1`?
Pf growth 48h: inactive; Pf growth 96h: inactive; Sm TGR block: 14µM

How did Cc1c(C(=O)NCc2ccc3c(c2)OCO3)oc2ccc(S(=O)(=O)N3CCCCCC3)cc12 do in these assays?
Pf growth 48h: 13µM; Cycloheximide cs: inactive; Pf growth 96h: inconclusive; NS1 inh: inactive; Sm TGR block: inactive; Shiga inhibitor: inactive

What do the screens show for `COc1cccc(CNC(=O)CCC2CCCN(C(=O)c3cccc4c(C)c(C)[nH]c34)C2)c1` (stereo not given)?
Pf growth 48h: 12µM; Cycloheximide cs: inactive; Pf growth 96h: inactive[1.15 µM]; NS1 inh: inactive; Sm TGR block: inconclusive; Shiga inhibitor: inactive

What do the screens show for `Nc1cccc(-n2cccc2)c1`?
Pf growth 48h: inactive; Cycloheximide cs: inactive; Pf growth 96h: inactive; NS1 inh: inactive; Sm TGR block: inactive; Shiga inhibitor: inactive

What do the screens show for `O=C(COc1ccccc1)Nc1cccc(-c2nnc(-c3ccccc3)o2)c1`?
Pf growth 48h: inactive; Cycloheximide cs: 19.7; NS1 inh: inactive; Sm TGR block: inactive; Shiga inhibitor: 71.5

How did CCc1c(C)sc2c1CCN(C(=O)Nc1ccccc1Cl)C2c1ccc(OC)cc1 (stereo not given) do in these assays?
Sm TGR block: inactive

Results for O=C(COC(=O)CCc1nc2ccccc2c(=O)[nH]1)NC1CCS(=O)(=O)C1 (stereo not given) ?
Pf growth 48h: inactive; Cycloheximide cs: 33.8; Pf growth 96h: inactive; Sm TGR block: inactive; Shiga inhibitor: inactive

What do the screens show for `CCOC(=O)N1CCN(C(=O)c2ccc3c(=O)n(-c4ccccc4F)c(=S)[nH]c3c2)CC1`?
Pf growth 48h: inconclusive; Cycloheximide cs: inactive; Pf growth 96h: inactive; Sm TGR block: inactive; Shiga inhibitor: inactive

Results for CCOC(=O)c1c(C2CCN(C(=O)OCC)CC2)nc2ccccn12 ?
Cycloheximide cs: inactive; Pf growth 96h: 5.2µM; NS1 inh: inactive; Sm TGR block: inactive; Shiga inhibitor: inactive

How did Cn1c(N)c(C(=O)N/N=C/c2ccccc2)sc1=S do in these assays?
Pf growth 48h: inactive; Cycloheximide cs: inactive; Pf growth 96h: inactive; NS1 inh: inactive; Sm TGR block: inactive; Shiga inhibitor: inactive

Results for CCOc1ccc(NC(=S)Nc2cccc3ccccc23)cc1 ?
Pf growth 48h: inconclusive; Cycloheximide cs: 72.1; Pf growth 96h: inactive; NS1 inh: inconclusive; Sm TGR block: inactive; Shiga inhibitor: 88.8

Results for CN1C[C@@H]2C(c3ccccc3)C3(c4ccc(C#N)cc4)CC2(C3)[C@H]1c1ccccc1 (stereo not given in full) ?
Pf growth 48h: 10µM; Cycloheximide cs: inactive; Pf growth 96h: 10µM; NS1 inh: inactive; Sm TGR block: inactive; Shiga inhibitor: inactive

Results for CCOC(=O)C1CCN(Cc2cccc(OCc3ccccc3)c2)CC1 ?
Pf growth 48h: inactive; Cycloheximide cs: inactive; Pf growth 96h: inconclusive; NS1 inh: inactive; Sm TGR block: inactive; Shiga inhibitor: inactive

How did COc1ccccc1Cn1c(C(C)C)nc2ccccc21 do in these assays?
Pf growth 48h: inconclusive; Cycloheximide cs: inactive; Pf growth 96h: inconclusive; NS1 inh: inactive; Sm TGR block: inactive; Shiga inhibitor: inactive

How did CC(NC(=O)c1cccc(OC2CCN(C3CCN(C)CC3)CC2)c1)c1ccccc1 (stereo not given) do in these assays?
Pf growth 48h: inconclusive; Cycloheximide cs: inactive; Pf growth 96h: inconclusive; NS1 inh: inactive; Sm TGR block: 14µM; Shiga inhibitor: inactive

How did COc1ccccc1Cn1c(=S)[nH]c2cc(C(=O)NCc3cccnc3)ccc2c1=O do in these assays?
Pf growth 48h: inconclusive; Cycloheximide cs: inactive; Pf growth 96h: 8.28µM; Sm TGR block: inactive; Shiga inhibitor: inactive

What do the screens show for `Cc1ccc2oc(=O)n(CCOc3ccccc3)c2c1`?
Pf growth 48h: inconclusive; Cycloheximide cs: 35; Pf growth 96h: inactive; NS1 inh: inactive; Sm TGR block: inactive; Shiga inhibitor: 39

What do the screens show for `Cc1ccc(-n2c(CCC(=O)O)ccc2-c2cccs2)cc1Cl`?
Sm TGR block: 7.94µM

What do the screens show for `Cc1c(C(=O)NCc2ccc3c(c2)OCO3)oc2ccc(S(=O)(=O)N3CCC(C)CC3)cc12`?
Pf growth 48h: 9.3µM; Cycloheximide cs: inactive; Pf growth 96h: inactive; NS1 inh: inactive; Sm TGR block: inactive; Shiga inhibitor: inactive

What do the screens show for `COc1cccc(-c2nn(-c3ccccc3)cc2CN(C)Cc2c(C)nc3ccccn23)c1`?
Pf growth 48h: inconclusive; Cycloheximide cs: inactive; Pf growth 96h: inactive; NS1 inh: inactive; Sm TGR block: inactive; Shiga inhibitor: inactive

Results for c1ccc2c(CCNc3ncnc4nc[nH]c34)c[nH]c2c1 ?
Pf growth 48h: inactive; Cycloheximide cs: inactive; Pf growth 96h: inconclusive; NS1 inh: inactive; Sm TGR block: inactive; Shiga inhibitor: inactive

How did Cc1ccc(S(=O)(=O)Oc2cccc(N3C(=O)C4CC=CCC4C3=O)c2)cc1 (stereo not given) do in these assays?
Pf growth 48h: inconclusive; Cycloheximide cs: inactive; Pf growth 96h: inconclusive; NS1 inh: inactive; Sm TGR block: inactive; Shiga inhibitor: inactive

What do the screens show for `O=C(N/N=C/c1ccc(Cl)cc1)C1CC12CCC2` (stereo not given)?
Pf growth 48h: inactive; Cycloheximide cs: 53; Pf growth 96h: inactive; Sm TGR block: inactive; Shiga inhibitor: 133

How did Cc1ccc2[nH]c3c(NCc4ccco4)ncnc3c2c1 do in these assays?
Pf growth 48h: inconclusive; Cycloheximide cs: 19; Pf growth 96h: inconclusive; NS1 inh: inactive; Sm TGR block: inactive; Shiga inhibitor: 87

What do the screens show for `COc1cccc(N2CCN(C3C4CC5CC(C4)CC3C5)CC2)c1` (stereo not given)?
Cycloheximide cs: 22.0; NS1 inh: inactive; Sm TGR block: inactive; Shiga inhibitor: inactive

Results for CCc1ccc(C2=C(C)C(N3CCC(C(=O)NCCc4ccco4)CC3)=NS2(=O)=O)cc1 ?
Sm TGR block: inactive

Results for COc1ccccc1C(=O)Nc1ccnn1C1CCN(C)CC1 ?
Pf growth 48h: inactive; Cycloheximide cs: inactive; Pf growth 96h: inactive; NS1 inh: inactive; Sm TGR block: inactive; Shiga inhibitor: inactive

How did CC(C)(O)P(=O)(O)CCc1ccccc1 do in these assays?
Pf growth 48h: inconclusive; Cycloheximide cs: inactive; Pf growth 96h: inactive; NS1 inh: inactive; Sm TGR block: inactive; Shiga inhibitor: inactive

Bioassay records as filed in PubChem.
